The other results are listed elsewhere or left out. Activity calls are given as the source filed them. No rule for the calls is given here.
Assay: V. cholerae lux activation without autoinducers – BH1578 luxS cqsA deficient, cherry-pick, plate reader, dose response (AID 602243)
Conditions: V. cholerae BH1578 lux reporter, luminescence, 6 h; series mostly up to 50 µM

SMILES | outcome
CCC(C)(C)n1nnnc1CN1CCN(c2nc3ccc(C)cc3cc2C#N)CC1 | inactive
CCCn1nnnc1NCc1ccc(CC)cc1 | inactive
COc1ccc(N(CC(=O)NC2CCCCC2)C(=O)CNC(=O)c2ccco2)c(OC)c1 | inactive
NC(=O)c1nsc(C(=O)N(CC(=O)NCc2ccc(F)cc2)Cc2ccco2)c1N | inactive
COc1ccc(CNc2nnnn2C)cc1 | inactive
CCCS(=O)(=O)N1CCCC(C(=O)N2CCN(c3ccccc3)CC2)C1 (stereo not drawn) | inactive
COc1cc(S(=O)(=O)N(Cc2cccs2)C2CC2)ccc1-n1cnnn1 | inactive
Cc1cccc(C(=O)OCC(=O)NCC(C)C)c1O | inactive
CCN(CC(=O)NCc1ccc(Cl)cc1)C(=O)CSc1ccccc1 | inactive
CC(C)CNC(=O)COC(=O)/C=C/c1ccco1 | inactive
CCc1cccc(C)c1N(C(=O)Cn1c(CO)nc2ccccc21)C(C)COC (stereo not drawn) | inactive
CCOC(=O)C1(CCOc2ccccc2)CCN(Cc2cc(OC)cc(OC)c2)CC1 | inactive
COc1ccc(S(=O)(=O)N2CCN(c3cnccn3)CC2)cc1 | inactive
CCOc1ccc(CCNC(=O)C2CCN(c3ccc(N4CCOCC4)nn3)CC2)cc1OCC | inactive
O=C(Nc1ccc2oc(-c3ccc4ccccc4c3)nc2c1)c1cccs1 | inactive
COc1ccccc1CCNC(=O)C(=O)NCCC1CCCCN1S(=O)(=O)c1cccs1 (stereo not drawn) | inactive
O=C(NCc1ccccn1)c1c(O)c2c([nH]c1=O)CCCC2 | inactive

SMILES | outcome
COc1ccc2[nH]c(=O)c(CNc3ccc(C)c(C)c3)cc2c1 | inactive
CN(CC(=O)Nc1ccc(OC(F)(F)F)cc1)C(=O)C1CCC1 | inactive
O=C(NCCS(=O)(=O)N1CCN(c2ccccc2)CC1)c1ccco1 | inactive
COc1ccc(OCc2cn3c(C)cc(C)nc3n2)cc1 | inactive
CCN(CC)c1nc(-c2ccccc2)cc(C(F)(F)F)c1C#N | inactive
COc1ccc(Cl)cc1NC(=O)CN(C)C(=O)CNC(=O)C12CC3CC(CC(C3)C1)C2 | inactive
CC(=O)N1CCN(C(=O)c2cc(-c3ccc(Cl)s3)nc3ccccc23)CC1 | inactive
Cc1onc(-c2ccccc2)c1C(=O)N1CCOCC1 | inactive
CCCn1nnnc1NCc1ccc(OC)cc1 | inactive
CC1CN(C(=O)COC(=O)c2cccc(NS(=O)(=O)c3ccccc3)c2)CC(C)O1 (stereo not drawn) | inactive
COc1ccc(Cl)cc1NC(=O)COC(=O)c1ccc(Br)o1 | inactive
CC(C)CC(=O)N1CCN(Cc2ccccc2Br)CC1 | inactive
NNC(=O)c1nnn(-c2nonc2N)c1CN1CCCC1 | inactive
COCCn1nnnc1CN1CCC(NC(=O)Nc2cccc(OC)c2)CC1 | inactive
O=C(Cc1ccc2c(c1)CCCC2)Nc1ccccc1Cl | inactive
O=C(CN1CCC(O)(c2cccc(C(F)(F)F)c2)CC1)NCCc1ccccc1 | inactive

From PubChem BioAssay AID602243 (Broad Institute, 2012)
